# Measurements: PubChem BioAssay AID504408 (Broad Institute, 2011)
# Hit rate of the full screen: of about 300,000 compounds, about 5,200 (1.7%) were called active. The sample holds actives, similar compounds and a random draw of the others, so the mix is not that of the screen. A number with no mark means an inactive call.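 How the source made its calls: active means mean replicate activation of at least 50% with a set share of replicates each reaching 50%; inconclusive means only one of those two conditions met; inactive means mean below 50% and too few replicates reaching it.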
# Experiment: HSF-1 activators, primary screen, NIH3T3-HGL cells, MG132 stress, luminescence, single point (AID 504408);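 further: 0% = median of the neutral control wells and 100% = twice that signal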
# Details: NIH3T3-HGL HSF-1 luciferase reporter, MG132, 8 h; at 9 µM; active compounds read high; 100% = twice DMSO control signal
row,SMILES,activation
1,CC(=O)Nc1ccc(Nc2nc3c(S(=O)(=O)c4ccc(C)c(C)c4)nnn3c3ccccc23)cc1,74.4% (active)
2,CC1CCN(C2=NC(=O)/C(=C/c3ccc(O)cc3)S2)CC1,8.53%
3,CCOC(=O)N1CCN(C(=O)CSc2nc(=O)n3cccc(C)c3n2)CC1,-0.428%
4,CC(=O)Nc1ccc(C(=O)Nc2cccc(S(=O)(=O)NC3=NCCC3)c2)cc1,-9.72%
5,CCOC(=O)C(CCOc1cccc(CC)c1)C(=O)OCC,109% (active)
6,CC1(c2ccc(Cl)cc2Cl)NC(=O)N(CC(=O)Nc2cccnc2Cl)C1=O (configuration not stated),-7.46%
7,CC12CCC(=O)N1C(C(=O)NCCN1C(=O)S/C(=C\c3ccccc3F)C1=O)CS2 (configuration not stated),3.07%
8,COc1ccc(OC)c(CNC(=O)CCc2nc(-c3cccs3)no2)c1,-8.19%
9,CCC(c1nnnn1Cc1ccco1)N(Cc1cc2cc(OC)ccc2[nH]c1=O)C1CCCCC1 (configuration not stated),136% (active)
10,CC1(C)CCSC(/C=C/c2ccccc2)=N1,172% (active)
11,Cc1cccn2c(=O)nc(SCC(=O)NCc3ccccc3Cl)nc12,0.293%
12,O=C(COc1ccc(Cl)cc1)Nc1ccccc1CO,3.44%
13,CCn1c2ccccc2c2cc(NC(=O)C/C(C)=N/NC(=O)c3ccccc3N)ccc21,87.9% (active)
14,CC(=O)c1sc(N/N=C\c2ccc(C)cc2)nc1C,38.3%
15,Cc1nn(C)c(C)c1NS(=O)(=O)c1ccc(OC(F)(F)F)cc1,0.0449%
16,O=C(NCC(c1ccco1)N1CCc2ccccc2C1)c1ccccc1Cl (configuration not stated),6.39%
17,CCOc1ccc(CC(=O)NCCS(=O)(=O)N2CCN(c3ccccc3)CC2)cc1,3.03%
18,Cc1nc2c(c(C)nn2-c2ccccc2)c(C)c1C,-8.62%
19,CCOC(=O)C(C)n1cnc2sc(C)c(C)c2c1=O (configuration not stated),6.07%

row,SMILES,activation
1,COc1ccc(-c2cc(C(=O)Nc3ccccc3O)c3ccccc3n2)cc1,65.5% (active)
2,CCCCOC(=O)c1[nH]c(C)c(C(=O)OC)c1C,52.3% (active)
3,CCN(CC(=O)Nc1ccc(C)c(S(=O)(=O)N(C)C)c1)Cc1ccccc1,3.82%
4,CCOc1ccccc1Nc1ccc2nonc2c1[N+](=O)[O-],-13.1%
5,Cc1c(C(=O)OCC(=O)N2CCCC2=O)oc2ccccc12,16.8%
6,CC(=O)c1c(C)oc2ccc(NS(=O)(=O)c3ccccc3)cc12,18.1%
7,CCOC(=O)C1=C(C)N=c2s/c(=C\C(=O)OC)c(=O)n2C1c1ccc(OC)cc1 (configuration not stated),61.6% (active)
8,CCOC(=O)C1=C(C)N=C2c3ccccc3C(=O)C2C1c1ccc(Br)cc1 (configuration not stated),-1.71%
9,OCCN1CCN(C(=S)c2ccc(-c3ccccc3)cc2)CC1,-5.27%
10,Cn1c(CCN2CCCC2)nc2cc(NS(=O)(=O)c3ccccc3)ccc21,-1.14%
11,Cc1ccc(-c2nn(-c3ccc(F)cc3)cc2C(=O)NCC(c2cccs2)N2CCOCC2)cc1 (configuration not stated),-1.83%
12,Cc1cccc(NC(=O)NC(=S)NC(=O)c2ccccc2)c1,13.9%
13,O=C(NCC(c1ccco1)N1CCc2ccccc21)c1cccc(F)c1 (configuration not stated),33.2%
14,COC(=O)CN1C(=S)N(c2ccccc2)C(=O)C1CC(=O)Nc1ccc(Cl)cc1 (configuration not stated),4.42%
15,CCC(=O)Nc1ccc2nn(-c3ccc(F)cc3)nc2c1,63.6% (active)
16,Cc1nn(C)cc1/C=N/NC(=O)c1sc2ccccc2c1Cl,3.1%
17,O=S(=O)(NCCCc1ccccc1)c1ccc(Br)cc1,11.6%
18,Cc1cc(CO)nn1-c1ccc([N+](=O)[O-])cc1,-10.6%
19,CCN1C(=O)[C@@H]2[C@@H](c3ccc(-c4ccccc4)cc3)N3CCCC[C@@]3(C(=O)OC)[C@@H]2C1=O,16.1%

row,SMILES,activation
1,CCN1C(=O)[C@H]2[C@@H](c3ccc(C)cc3)N3C(=O)N(c4cccc(Br)c4)C(=O)[C@@]3(CC)[C@H]2C1=O,-10.8%
2,COc1ccc(Cl)cc1C=CC=NNC(=O)c1ccncc1,5.04%
3,Cc1onc(C(=O)NCc2ccc(F)cc2)c1[N+](=O)[O-],8.38%
4,O=C(CCC(=O)OCc1ccc(Cl)cc1)Nc1ccccc1,10.6%
5,CC(C)(C)c1ccc(C(=O)NCc2ccco2)cc1,-17.1%
6,O=C(CSC1=NS(=O)(=O)c2cc(F)ccc2N1)Nc1ccccc1F,30%
7,COc1ccc2c(c1)CCc1c(C(=O)N3CCCC3)noc1-2,54.9% (active)
8,O=[N+]([O-])c1ccccc1/C=C/CN1CCC(O)CC1,-18.5%
9,Cc1ccc(C(=O)OCc2nc(N)nc(Nc3ccccc3C)n2)cc1,-1.52%
10,O=C(Nc1ccccc1)c1ccco1,11.5%
11,COc1ccc(-c2cnc(SCCNC(=O)c3ccc4c(c3)OCO4)[nH]2)cc1,9.08%
12,O=C(c1ccc(F)c(S(=O)(=O)N2CCOCC2)c1)N(CCc1ccccc1)Cc1ccccc1,6.07%
13,CC(/C=N/NC(=O)c1cc(-c2ccc3ccccc3c2)n[nH]1)=C\c1ccco1,71.5% (active)
14,Cc1ccc(-c2nn(-c3ccccc3)cc2C(=O)NCCCN2CCCC2=O)cc1,-4.32%
15,COc1ccc(NC(=O)CN(C)C(=O)c2cccc(S(=O)(=O)N3CCN(c4ccccc4)CC3)c2)cc1,14.8%
16,O=C(Cc1cc(=O)[nH][nH]1)N/N=C/c1ccccc1[N+](=O)[O-],-2.04%
17,COc1cc(OC)cc(C(=O)NNC(=O)CNC(=O)c2ccc(Br)o2)c1,12%
18,CCCC(=O)Nc1c(O)c2ccccc2[nH]c1=O,-31.5%
19,COc1ccc(S(=O)(=O)N2CCCCC2)cc1NC(=O)COc1ccccc1,4.76%
